Results reported in PubChem BioAssay (EPA / NIEHS).
Activity calls are given as the source filed them. Rule for the calls: active = hit-call score of the fitted dose curve at least 0.9, where 1 is the maximum; inactive = score below 0.9.

read-out: ATP-citrate lyase (ACLY), ACLY (gene 47); test: LTEA_HepaRG_ACLY: Life Technologies and Expression Analysis (LTEA) Assay for ATP-citrate lyase (ACLY) using HepaRG (AID 2283466); settings: mRNA level, 48 h; actives raise or lower the signal
Experimental: LTEA_HepaRG is a cell based, multiplexed-readout assay that uses HepaRG, a human liver cell line, with measurements taken at 48 hours after chemical dosing on a 96-well plate.LTEA_HepaRG_ACLY is one of 102 assay component(s) measured in the LTEA HepaRG cell culture assay. It is a marker of Steatosis.Data from the assay component LTEA_HepaRG_ACLY was analyzed into 1 endpoint. This assay endpoint, LTEA_HepaRG_ACLY, was analyzed with bidirectional fitting relative to DMSO as the negative control and baseline of activity. Using a type of inducible reporter, measures of mRNA induction for gain or loss-of-signal activity can be used to understand regulation of transcription factor activity. To generalize the intended target to other relatable targets, this assay endpoint is annotated to the lyase intended target family, where the subfamily is steatosis.
A total of 1060 chemcials from the ToxCast library were tested in eight-point concentration-response experiments. Cell culture and cytotoxicity assays were conducted at Thermo Fisher Scientific's Custom Services facility (Madison, WI). A single lot of human HepaRG cells (Thermo Fisher Scientific, Frederick, MD) was used for the cell culture experiments. 96-well format collagen type I coated plates of human HepaRG cells were prepared using established methods. Briefly, cryopreserved HepaRG cells were thawed, plated at a density of approximately 100,000 cells/well in HepaRG Thaw, Plate, and General Purpose media (HPRG770, Thermo Fisher Scientific), and incubated for 48 hours. 0.5% DMSO was selected as vehicle control to balance the requisite need of DMSO in HepaRG cultures to maintain differentiation (for example, baseline metabolism, proportions of hepatocytes vs. cholangiocytes), while enabling further hepatic receptor pathway activation (for example, PXR and CAR) in response to chemical exposure. 48 hours after plating, the culture medium was replaced with HepaRG Serum-Free Incudtion Media. Cells were exposed to each test chemical in duplicate and maintained in CO2 incubators for another 48 hours. Chemical plates were thawed to room temperature and 200x concentrations of treatment groups were prepared. 8-point conentration-reponse curves were made with the highest exposure at 100 uM, followed by half-log dilutions, all in 0.5% DMSO. Each test plate contained variouse controls, induction positive controls (1mM phenobarbital), cytotoxicity positive controls ([…] aflatoxin B1), vehicle controls (0.5% DMSO), and total lysis controls (0.5% DMSO). Cell morphology images were taken using an Essen IncuCyte FLR automated microscope, with six 96-well plates imaged in about 24 minutes. Images were captured and exported and JPEG files. Spent culture media was transfered to black-well plates for the LDH assay, and remaining media was sorted at -80 C for later use. Cells were treated with RLT buffer and frozen until shipped for gene expression analysis. Total RNA was isolated from the cell suspension in 75 uL of Buffer RLT (Qiagen, Germantown, MD 20874) by Quintiles/Expression Analysis (Durham, NC) using a custom isolation procedure. Total RNA from each plate well was transferred to a preamplification plate. Fluidigm's 96.96 Dynamic ArrayTM (Fluidigm, Amsterdam, the Netherlands) technology was used for gene expression analyses by quantitative reverse transcription polymerase chain reaction (qRT-PCR, performed by Quintiles/Expression Analysis, Durham, NC)89. Standard TaqManTM Assays (Applied Biosystems/ThermoFisher Scientific, Foster City, CA) were used to assess the expression of 93 genes selected based on their selectivity and sensitivity to important hepatic receptors known to be modulated by environmental chemicals; importance in human hepatocyte functionality; and hepatotoxicity. […]

SMILES	outcome	AC50
CC1(C)CON(Cc2ccccc2Cl)C1=O	inactive	
CC1(C)C(C(=O)OC(C#N)c2cccc(Oc3ccccc3)c2)C1(C)C (stereo not given)	inactive	
CCOc1nc(F)cc2nc(S(=O)(=O)Nc3c(Cl)cccc3Cl)nn12	inactive	
N#Cc1c(Cl)cccc1Cl	inactive	
CC(C)(C)C(=O)C(Oc1ccc(Cl)cc1)n1cncn1 (stereo not given)		66.5 µM (active)
Cc1cc(C)nc(Nc2ccccc2)n1	inactive	
CS(=O)(=O)c1ccc(C(=O)C2C(=O)CCCC2=O)c([N+](=O)[O-])c1	inactive	
C=C(C)CN(CC)c1c([N+](=O)[O-])cc(C(F)(F)F)cc1[N+](=O)[O-]	inactive	
CN=C=S	inactive	
CC(C)C1(C)N=C(c2ncccc2C(=O)O)NC1=O (stereo not given)	inactive	
CCN(CC)C(=O)C(C)Oc1cccc2ccccc12 (stereo not given)	inactive	
CCNP(=S)(OC)O/C(C)=C/C(=O)OC(C)C (stereo not given)		67 µM (active)
CCCCOCN(C(=O)CCl)c1c(CC)cccc1CC	inactive	
Cc1ccc(N=CN(C)C=Nc2ccc(C)cc2C)c(C)c1	inactive	
Cc1cnc(C2=NC(C)(C(C)C)C(=O)N2)c(C(=O)O)c1 (stereo not given)	inactive	
COP(=S)(OC)Oc1ccc([N+](=O)[O-])c(C)c1	inactive	
CS(=O)(=O)c1cc(C(F)(F)F)ccc1C(=O)c1cnoc1C1CC1	inactive	
CCOC(=O)C(C)OC(=O)c1cc(Oc2ccc(C(F)(F)F)cc2Cl)ccc1[N+](=O)[O-] (stereo not given)		50 µM (active)
COC(=O)NC(=S)Nc1ccccc1NC(=S)NC(=O)OC	inactive	
CCCCC(C#N)(Cn1cncn1)c1ccc(Cl)cc1 (stereo not given)		50 µM (active)

SMILES	outcome	AC50
CC1(C)CCC(=Cc2ccc(Cl)cc2)C1(O)Cn1cncn1 (stereo not given)		34 µM (active)
CC(C)Oc1cccc(NC(=O)c2ccccc2C(F)(F)F)c1	inactive	
COC(=O)N(C(=O)N1CO[C@@]2(C(=O)OC)Cc3cc(Cl)ccc3C2=N1)c1ccc(OC(F)(F)F)cc1	inactive	
CSC(=O)c1c(C(F)F)nc(C(F)(F)F)c(C(=O)SC)c1CC(C)C		77.9 µM (active)
CC(C)N1C(=O)N(c2ccccc2)CSC1=NC(C)(C)C		84.3 µM (active)
CCSC(=O)N1CCCCCC1	inactive	
N#Cc1c[nH]cc1-c1cccc2c1OC(F)(F)O2	inactive	
Cn1c(-c2ccccc2)cc(-c2ccccc2)[n+]1C	inactive	
CNC(=O)N(C)c1nnc(C(C)(C)C)s1	inactive	
CC(C)N1C(=O)c2ccccc2NS1(=O)=O	inactive	
O=C(O)c1c(Cl)ccc2cc(Cl)cnc12	inactive	
COc1ccc(-c2ccccc2)cc1NNC(=O)OC(C)C	inactive	
COc1cc(Cl)c(OC)cc1Cl	inactive	
C=CCOC(=O)C(C)(C)OC(=O)c1cc(-n2c(=O)cc(C(F)(F)F)n(C)c2=O)ccc1Cl	inactive	
CN/C(=N\[N+](=O)[O-])NCc1cnc(Cl)s1	inactive	
O=C1C2CC=CCC2C(=O)N1SC(Cl)(Cl)Cl (stereo not given)	inactive	
COCC(C)N(C(=O)CCl)c1c(C)csc1C (stereo not given)	inactive	
Nc1cnn(-c2ccccc2)c(=O)c1Cl	inactive	
Cc1nc(N(C)C)nc(OC(=O)N(C)C)c1C	inactive	
CC(C)NC(=O)N1CC(=O)N(c2cc(Cl)cc(Cl)c2)C1=O	inactive	
